# Inconclusive results are not listed. Where a call stands in place of a potency, no number is given. Active and inactive are the calls of the source. Calls come from the whole dose curve; as a rule, active = well fitted inhibition curve with a large enough effect; inconclusive = small, poorly fitted or top-dose-only effect; inactive = flat fitted curve, though single readings scatter.
# System: CP237
# Test: qHTS profiling for inhibitors of Plasmodium falciparum proliferation (AID 504749); note: nearly all actives have a fitted effect of over 60% in size
# Conditions: P. falciparum in erythrocytes, SYBR Green DNA, 72 h; series mostly up to 28.7 µM
# Outline: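 SYBR Green fluorescence (ex 485 nm, em 535 nm) reports parasite DNA after 72 h compound exposure of infected red cells at 0.3% parasitemia, 2.5% hematocrit; signal normalized to 0.29 uM artemisinin and vehicle wells.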
row,Structure (SMILES),Potency
1,NC(=O)NNc1ccccc1,inactive
2,O=C(O)[C@@H]1CSCN1,inactive
3,COc1ccc2c(c1)C(=O)N(CCc1ccc(S(=O)(=O)NC(=O)NC3CCCCC3)cc1)C(=O)C2(C)C,inactive
4,CCCc1c(OCCCCc2nn[nH]n2)ccc(C(C)=O)c1O,inactive
5,CCn1cc(C(=O)O)c(=O)c2cnc(N3CCNCC3)nc21,inactive
6,O=C(O)COc1nn(Cc2ccccc2)c2ccccc12,inactive
7,O=C1O[C@H]([C@@H](O)CO)C(O)=C1O,inactive
8,O=S(=O)(O)c1cc(I)c(O)c2ncccc12,inactive
9,CC1=C(CC(=O)O)c2cc(F)ccc2/C1=C\c1ccc(S(C)=O)cc1 (stereo not given),inactive
10,CCOC(=O)c1ccc(O)cc1,inactive
11,O=C(O)c1ccccn1,inactive
12,NCC(=O)CCC(=O)O,inactive
13,CC(C)(C)C(=O)NCCCC(=O)O,inactive
14,COc1cc2[nH]c(=O)[nH]c(=O)c2cc1OC,inactive
15,CCC(=O)Nc1ccc(O)cc1,inactive
16,COc1ccc(Cl)cc1C(=O)NCCc1ccc(S(=O)(=O)NC(=O)NC2CCCCC2)cc1,inactive
17,O=C1NC(=O)[C@@]2(CCOc3ccc(F)cc32)N1,inactive
18,O=Cc1ccccc1C=O,inactive
19,CC(O)CN(CCN(CC(C)O)CC(C)O)CC(C)O (stereo not given),inactive
20,Cc1ccc(C(C)C)cc2c(C)ccc1-2,inactive
21,Nc1nc2c(ncn2CCC(CO)CO)c(=O)[nH]1,inactive
22,NCCNCCNCCN,inactive
23,CC1(C)OC(=O)NC1=O,inactive
24,CCCCN(CCCC)CCCOC(=O)c1ccc(N)cc1,inactive
25,O=C1c2c(O)cccc2Cc2cccc(O)c21,inactive
